Source: PubChem BioAssay AID1159580 (chemical genetic matrix, 2015)
Hit rate of the full screen: of about 5,500 compounds, about 2,000 (36%) were called active. Not shown: some 18% with an inconclusive outcome. No stated cut-off is given here; in the data, active means normalized growth mostly below about 0.91 (no sharp cut-off); inconclusive means no clear call, values can overlap the other calls; inactive means mostly above about 0.92. The list shows a part of the results.

Test: chemical genetic growth profiling, strain panel (AID 1159580);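 further: tested at 20 µM; growth read once vehicle control cultures reached saturation at 30 °C; 1 = growth at the plate median or of vehicle wells; lower values mean less growth of the strain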
Conditions: S. cerevisiae deletion strains, growth OD
[1] = locus YAR019C, strain CDC15, hits give low values
[2] = locus YBL105C, strain PKC1, hits give low values
[3] = locus YBR135W, strain CKS1, hits give low values
[4] = locus YBR136W, strain MEC1, hits give low values
[5] = locus YBR160W, strain CDC28, hits give low values
[6] = locus YDL017W, strain CDC7, hits give low values
[7] = locus YDL028C, strain MPS1, hits give low values
[8] = locus YDL101C, strain DUN1, hits give low values
[9] = locus YDL108W, strain KIN28, hits give low values
[10] = locus YDL132W, strain cdc53, hits give low values
[11] = locus YDL214C, strain PRR2, hits give low values
[12] = locus YDR052C, strain DBF4, hits give low values
[13] = locus YDR054C, strain cdc34, hits give low values
[14] = locus YDR226W, strain ADK1, hits give low values
[15] = locus YDR477W, strain SNF1, hits give low values
[16] = locus YER123W, strain YCK3, hits give low values
[17] = locus YER133W, strain GLC7, hits give low values
[18] = locus YFL009W, strain cdc4, hits give low values
[19] = locus YFL029C, strain CAK1, hits give low values
[20] = locus YFR003C, strain YPI1, hits give low values
[21] = locus YFR019W, strain FAB1, hits give low values
[22] = locus YFR028C, strain CDC14, hits give low values
[23] = locus YGR040W, strain KSS1, hits give low values
[24] = locus YGR052W, strain FMP48, hits give low values
[25] = locus YGR092W, strain DBF2, hits give low values
[26] = locus YHR030C, strain SLT2, hits give low values
[27] = locus YHR079C, strain IRE1, hits give low values
[28] = locus YHR082C, strain KSP1, hits give low values
[29] = locus YHR205W, strain SCH9, hits give low values
[30] = locus YIL147C, strain SLN1, hits give low values
[31] = locus YJL095W, strain BCK1, hits give low values
[32] = locus YJL128C, strain PBS2, hits give low values
[33] = locus YJL157C, strain FAR1, hits give low values
[34] = locus YJR016C, strain ILV3, hits give low values
[35] = locus YJR066W, strain TOR1 (second series), hits give low values
[36] = locus YJR066W, strain TOR1, hits give low values
[37] = locus YKL048C, strain ELM1, hits give low values
[38] = locus YKL067W, strain YNK1, hits give low values
[39] = locus YKL101W, strain HSL1, hits give low values
[40] = locus YKL193C, strain SDS22, hits give low values
[41] = locus YKL203C, strain TOR2, hits give low values
[42] = locus YLR113W, strain HOG1, hits give low values
[43] = locus YLR133W, strain CKI1, hits give low values
[44] = locus YLR403W, strain SFP1, hits give low values
[45] = locus YML070W, strain DAK1, hits give low values
[46] = locus YMR001C, strain CDC5, hits give low values
[47] = locus YMR205C, strain PFK2 (second series), hits give low values
[48] = locus YMR277W, strain FCP1, hits give low values
[49] = locus YNL006W, strain LST8, hits give low values
[50] = locus YNL020C, strain ARK1, hits give low values
[51] = locus YNL161W, strain CBK1, hits give low values
[52] = locus YNL183C, strain NPR1, hits give low values
[53] = locus YNL207W, strain RIO2, hits give low values
[54] = locus YNL222W, strain SSU72, hits give low values
[55] = locus YNL307C, strain MCK1 (second series), hits give low values
[56] = locus YOL078W, strain AVO1, hits give low values
[57] = locus YOL136C, strain PFK27, hits give low values
[58] = locus YOR061W, strain CKA2, hits give low values
[59] = locus YOR119C, strain RIO1, hits give low values
[60] = locus YOR231W, strain MKK1, hits give low values
[61] = locus YOR329C, strain SCD5, hits give low values
[62] = locus YPL031C, strain PHO85, hits give low values
[63] = locus YPL153C, strain RAD53, hits give low values
[64] = locus YPL204W, strain HRR25, hits give low values
[65] = locus YPL209C, strain IPL1, hits give low values
[66] = locus YPL256C, strain CLN2, hits give low values
[67] = locus YPR025C, strain CCL1, hits give low values
[68] = locus YPR106W, strain ISR1, hits give low values
[69] = locus YPR111W, strain DBF20, hits give low values
[70] = strain NNK1, hits give low values
[71] = strain TSCII, hits give low values

Measured: normalized growth

C[C@@H](Nc1ncnc2sc3c(c12)CCCC3)c1ccccc1
inactive: [1] 0.955 | [2] 0.955 | [3] 0.953 | [4] 0.958 | [5] 0.942 | [6] 0.961 | [7] 0.954 | [8] 0.945 | [9] 0.95 | [10] 0.951 | [11] 0.904 | [12] 0.963 | [13] 0.94 | [14] 0.963 | [15] 0.932 | [16] 0.895 | [17] 0.928 | [18] 0.951 | [19] 0.949 | [20] 0.958 | [21] 0.941 | [22] 0.951 | [23] 0.913 | [24] 0.954 | [25] 0.901 | [26] 0.924 | [27] 0.914 | [28] 0.944 | [29] 0.877 | [30] 0.954 | [31] 0.931 | [32] 0.889 | [33] 0.916 | [34] 0.963 | [35] 0.901 | [36] 0.969 | [37] 0.907 | [38] 0.917 | [39] 0.891 | [40] 0.953 | [41] 0.967 | [43] 0.919 | [44] 0.89 | [45] 0.893 | [46] 0.951 | [47] 0.919 | [48] 0.951 | [49] 0.956 | [50] 0.915 | [51] 0.954 | [52] 0.918 | [53] 0.944 | [54] 0.949 | [55] 0.912 | [56] 0.955 | [57] 0.893 | [58] 0.916 | [59] 0.979 | [60] 0.844 | [61] 0.959 | [62] 0.942 | [63] 0.918 | [64] 0.932 | [65] 0.947 | [67] 0.949 | [68] 0.93 | [69] 0.922 | [70] 0.929 | [71] 0.951
active: [42] 0.766 | [66] 0.787

CC(C)N(CCC(=O)c1ccc2ccccc2c1)Cc1ccccc1
active: locus YAL013W, strain DEP1, hits give low values 0.086 | locus YAL040C, strain CLN3, hits give low values 0.0757 | locus YCL061C, strain MRC1 (second series), hits give low values 0.0525 | locus YDR150W, strain NUM1, hits give low values 0.058 | locus YDR363W, strain ESC2, hits give low values 0.141 | locus YER002W, strain NOP16, hits give low values 0.0619 | locus YGR078C, strain PAC10, hits give low values 0.107 | locus YJR075W, strain HOC1, hits give low values 0.0706 | locus YMR307W, strain GAS1, hits give low values 0.0933 | locus YNL128W, strain TEP1, hits give low values 0.0691 | locus YNL153C, strain GIM3, hits give low values 0.0944 | locus YNL175C, strain NOP13, hits give low values 0.111 | locus YNL197C, strain WHI3, hits give low values 0.534 | locus YNL224C, strain SQS1, hits give low values 0.0703 | locus YOR083W, strain WHI5 (second series), hits give low values 0.124

CC1CCC(C(C)C)C(N(Cc2ccccc2)C(=O)c2ccccc2)C1 (configuration not stated)
inactive: [1] 0.996 | [2] 0.987 | [3] 0.986 | [4] 0.98 | [5] 0.986 | [6] 0.987 | [7] 0.994 | [8] 0.974 | [9] 0.986 | [10] 0.984 | [11] 0.961 | [12] 0.985 | [13] 0.991 | [14] 0.98 | [15] 0.98 | [16] 0.97 | [17] 0.978 | [18] 0.985 | [19] 0.994 | [20] 0.985 | [21] 0.954 | [22] 0.981 | [23] 0.963 | [24] 0.969 | [25] 0.946 | [26] 1.01 | [27] 1 | [28] 1.01 | [29] 0.911 | [30] 0.987 | [31] 0.923 | [32] 0.923 | [33] 0.979 | [34] 0.992 | [35] 0.959 | [36] 1.01 | [37] 0.958 | [38] 0.967 | [39] 0.932 | [40] 0.994 | [41] 1.01 | [42] 0.922 | [43] 0.945 | [44] 0.913 | [45] 0.961 | [46] 0.992 | [47] 0.976 | [48] 0.987 | [49] 0.988 | [50] 0.956 | [51] 0.984 | [52] 0.975 | [53] 0.979 | [54] 0.99 | [55] 0.898 | [56] 0.981 | [57] 0.925 | [58] 0.971 | [59] 1.05 | [60] 0.977 | [61] 0.991 | [62] 0.981 | [63] 0.983 | [64] 0.952 | [65] 0.986 | [66] 1.04 | [67] 0.988 | [68] 0.976 | [69] 0.948 | [70] 0.965 | [71] 0.985
